# In PubChem BioAssay AID504834 (National Center for Advancing Translational Sciences (NCATS), 2011):
# Out of some 320,000 compounds screened, about 22,000 (6.9%) were called active. Roughly 27% stayed inconclusive and do not appear here. For the sample, actives were picked, then their nearest neighbours and some compounds at random. Values without a mark were called inactive. The call rests on the fitted dose curve; in most records, active means well fitted inhibition curve with a large enough effect; inconclusive means small, poorly fitted or top-dose-only effect, or another doubt; inactive means no such curve, though single readings can be large or run the other way.
# Test: Primary qHTS for delayed death inhibitors of the malarial parasite plastid, 96 hour incubation
# Conditions: P. falciparum luciferase reporter growth; series mostly up to 28.7 µM; activity change, negative = inhibition: at the top concentration
# Outline: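 Two parasite generations (96 h, 37 C, 5% CO2) of compound exposure in infected erythrocytes (0.05% parasitemia, 2% hematocrit). Luciferase-reporter P. falciparum; decreased luminescence indicates inhibited growth, aimed at apicoplast-acting delayed death.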
# On the % scale 0 is the no-effect control and ±100 the full control effect; potency means the concentration at half of the fitted maximal effect.
Compound,Potency,"activity change, negative = inhibition [%]"
O=C(CCNS(=O)(=O)c1ccc(Br)s1)NCc1ccccc1Cl,–,3.9
CCN1CCN(CC(=O)Nc2sc3c(c2C#N)CCC3)CC1,–,8.13
Cc1cccc2c1N(CC(=O)OC(C)C)C(=O)C2=O,–,38.3
O=C(CSc1nnc(-c2cccs2)n1Cc1ccccc1)N1CCc2ccccc2C1,10.4 µM (active),–
Cc1nn(C)c(Cl)c1CN1CCC(n2nccc2NC(=O)C2CCCC2)CC1,–,30.4
Cc1ccc(NC(=O)Cc2nnc(SCC(=O)Nc3nncs3)n2C)cc1,–,-28.1
CC(=O)C(C)n1cnc2scc(-c3ccc(C)cc3)c2c1=O (centres undefined),–,-25.2
CC(C)(C)c1cc(C(=O)N/N=C/c2ccc([N+](=O)[O-])s2)n[nH]1,1.65 µM (active),–
O=C(Nc1cccc(-n2cnnn2)c1)c1cccnc1,–,33.7
OCC[C@H]1C[C@@H](O)[C@H](O)[C@]2(OCCCc3ccccc32)O1,–,63.6
CC1CSc2nnc(CCc3ccccc3)n21 (centres undefined),–,-5.11
COc1ccc2c(c1)OC(O)(C(F)(F)C(F)F)CC2=O (centres undefined),0.828 µM (active),–
O=C(Nc1nc2ccccc2s1)c1ccc2c(c1)OCO2,–,31.4
COc1ccc(Cl)cc1NC(=O)CCN1CCOCC1,–,1.33
CN(CC(=O)Nc1cccc(F)c1)C(=O)C1CC(=O)N(CCc2ccccc2)C1 (centres undefined),–,63
CCc1ccc(S(=O)(=O)Nc2cc3c(cc2N2CCCCC2)n(C)c(=O)c(=O)n3C)cc1,–,12.4
CC1Cc2nc(SCC(=O)Nc3ccccc3F)n(C)c(=O)c2S1 (centres undefined),–,27.8
O=C(COC(=O)CCCN1C(=O)c2cccc3cccc(c23)C1=O)NC1CCS(=O)(=O)C1 (centres undefined),–,30.8
C=CCn1c(COc2ccccc2F)nnc1SCC(=O)N1CC(=O)Nc2ccccc21,8.28 µM (active),–
CCOc1cc(C2/C(=C(/O)c3ccc(S(=O)(=O)N4CCCCC4)cc3)C(=O)C(=O)N2CCOC)ccc1O (centres undefined),–,12.9
COc1cccc(N2C(=O)CC(N3CCc4ccccc4C3)C2=O)c1 (centres undefined),–,23.1
COC(=O)c1cc(NC(=O)c2nn(C)c(=O)c3ccccc23)cc(C(=O)OC)c1,–,59.9
CC(=O)c1c(C)n(-c2ccc(C)cc2)c2ccc(O)cc12,7.38 µM (active),–
CCCCn1c(N)c(N(CCOC)C(=O)c2cccc(S(=O)(=O)N3CCCCC3)c2)c(=O)[nH]c1=O,–,-0.352
O=C(CSc1ccc(-c2cccs2)nn1)Nc1ccccc1F,2.33 µM (active),–
COCCn1c(SC(C)C(=O)NC2CC2)nnc1-c1cccc(C)c1 (centres undefined),–,4.07

Compound,Potency,"activity change, negative = inhibition [%]"
CCOC(=O)c1c(NC(=O)CCl)sc(C(=O)N(CC)CC)c1C,9.28 µM (active),–
Cc1cc(C)n2nc(C(=O)OCC(=O)N(C)CC(=O)Nc3ccc(F)cc3)nc2n1,–,7.58
O=C(NNS(=O)(=O)c1ccc(Cl)cc1)C1CCN(Cc2ccccc2)CC1,–,85.3
COc1ccc(S(=O)(=O)c2c[nH]c(=S)[nH]c2=O)cc1Cl,–,37.2
CCOC(=O)C1(S(=O)(=O)c2ccccc2)CCN(Cc2ccccc2)CC1,–,-0.502
Cc1nc2nc(C)c(NS(=O)(=O)c3ccc(C(C)(C)C)cc3)c(=O)n2[nH]1,–,26.3
CCCOP(=O)(c1ccc(N(C)C)cc1)C(O)c1cc(OC)c(OC)c(OC)c1 (centres undefined),10.4 µM (active),–
Cc1cccc(CC(=O)Nc2c3c(nn2-c2cccc(Cl)c2)CS(=O)C3)c1 (centres undefined),–,37.9
O=C(O)C1CCC(CNS(=O)(=O)c2ccc(Br)cc2)CC1 (centres undefined),–,2.75
COc1ccccc1-c1c(C#N)c(N)nc2c1CCC2,–,14.8
O=C(COC(=O)C1CC2CCCC(C1)C2=O)NC(=O)c1ccccc1 (centres undefined),–,11.2
COCCn1c(SCc2nc3cc(OC)c(OC)cc3c(=O)[nH]2)nnc1-c1ccncc1,–,40.9
COC(=O)c1cc(CNC(=O)CC(C)c2ccccc2)ccc1OC (centres undefined),–,2.52
Cn1c(=O)oc2cc(S(=O)(=O)NCCC(=O)NCc3ccccc3Cl)ccc21,10.4 µM (active),–
CC(=O)N[C@@H](C)C(=O)N1CCC(n2nccc2NC(=O)CCCc2ccccc2)CC1,–,-4.67
CCn1c(Cc2ccccc2)nnc1SCc1nc2ccccc2c(=O)[nH]1,–,9.46
O=C(NCc1ccncc1)c1ccc(NS(=O)(=O)c2cccc([N+](=O)[O-])c2)cc1,–,-1.86
CS(=O)(=O)N1CCc2nc(-c3ccccc3)sc2C1,–,243
COCCOC(=O)c1[nH]c2c(c1C)C(=O)CC(c1ccc(OC)cc1)C2 (centres undefined),–,10.5
CCn1c(SCC(=O)Nc2ccccc2F)nc2c(c1=O)SC(C)C2 (centres undefined),11.7 µM (active),–
CC1(C)CC(=O)c2ccc(O)cc2O1,–,31
O=C(NCC(c1cccs1)N1CCOCC1)c1cc(Cl)ccc1[N+](=O)[O-] (centres undefined),–,13.4
Cc1cccc(C(C)C)c1NC(=O)COC(=O)C1CC(=O)N(Cc2ccccc2)C1 (centres undefined),–,35.6
Cn1c(SCC(=O)N2CCCCC2)nc2c(c1=O)SCC2,–,-11.4
CN(CCC1CCOCC1)Cc1cn[nH]c1-c1ccc(-c2ccccc2)cc1,13.1 µM (active),–
Cc1ccc(S(=O)(=O)N2CCCCC2)cc1C(=O)N1CCN(CCO)CC1,–,30.1

Compound,Potency,"activity change, negative = inhibition [%]"
COc1cc(C(C)=O)ccc1OC(=O)CN1C(=O)c2ccccc2C1=O,–,13.4
CC(C)Oc1ccc(CN2CCC(n3nccc3NC(=O)c3cccnc3)CC2)cc1,–,-17.2
O=C1c2ccccc2C(=O)C1c1ccccc1F,–,-0.389
Cc1nc2ccccc2c(=O)n1-c1ccc(NS(=O)(=O)c2ccc(F)cc2F)cc1,–,17.4
O=C(Nc1nonc1-c1ccc(Cl)cc1)c1ccco1,–,5.85
N#Cc1nc(-c2cccc3ccccc23)oc1N,–,18.9
COc1ccc(-n2nc(C(=O)NCC(=O)Nc3cccc(C)n3)c3ccccc3c2=O)cc1,–,19.7
Cc1ccc2c(c1)C1CN(C)CCC1N2C(=O)c1ccccc1NS(=O)(=O)c1ccc(F)cc1C (centres undefined),9.28 µM (active),–
CC(C)OC(=O)CN1C(=O)c2ccccc2C1=O,7.38 µM (active),–
CCCc1ccc(OCC(O)CN2CCN(C(=O)OCC)CC2)cc1 (centres undefined),–,39.9
O=C(NCCc1ccccc1)c1ccc2c(c1)N(Cc1ccccc1)CCS2,–,22.6
COc1ccc(CN2CCC(n3nccc3NC(=O)CCCc3ccccc3)CC2)cc1C,–,-13.8
CN(C)CCCNC(=S)N1CCN(c2nc(-c3ccccc3)cs2)CC1,–,0
CCCc1cc(=O)oc2c(C)c(OC(C)C(=O)NCC(O)c3ccccc3)ccc12 (centres undefined),–,-15.3
COc1ccc(CCNC(=O)CN(C)S(=O)(=O)c2ccc3nc(C)sc3c2)cc1OC,–,4.32
CCn1nnnc1SCC(=O)c1ccc(C)cc1C,7.38 µM (active),–
Cc1cnc(C(=O)N2CCCC(N3CCN(c4ccccc4F)CC3)C2)cn1 (centres undefined),–,-0.336
COc1cc(OC)c(N2CC(C(=O)Nc3cc(Cl)ccc3N3CCOCC3)CC2=O)cc1Cl (centres undefined),11.7 µM (active),–
O=C(c1ccco1)N1CCN=C1SCc1cccc(Cl)c1,10.4 µM (active),–
Cc1ccc(NC(=O)CCNS(=O)(=O)c2ccc3c(c2)oc(=O)n3C)cc1C,–,14.7
O=C(COc1ccccc1Cl)Nc1ccccc1C(=O)NC1CC1,–,-25
CC(=O)Nc1ccc(C(=O)C(Cc2ccccc2)N(C)C)cc1 (centres undefined),–,2.69
COc1cccc(NC(=O)CCNS(=O)(=O)c2ccc3c(c2)oc(=O)n3C)c1,7.38 µM (active),–
CSCCC(NS(=O)(=O)c1ccc2c(c1)oc(=O)n2C)C(=O)NCc1ccccc1 (centres undefined),–,7.38
O=C(O)c1cc(S(=O)(=O)NC2CCCc3ccccc32)ccc1O (centres undefined),–,5.45
O=C(COc1ccccc1)N1CCN=C1SCc1cccc(F)c1,–,8.33

Compound,Potency,"activity change, negative = inhibition [%]"
O=C(CCn1nnc2ccccc2c1=O)N[C@@H](Cc1c[nH]c2ccccc12)C(=O)O,–,29.9
COC(=O)c1ccc(COc2cc([N+](=O)[O-])cc3cccnc23)cc1,–,105
O=C(Cn1cc(C(=O)c2cccs2)c2ccccc21)NCc1cccs1,–,200
CCN(CC)C(=O)C(=O)Nc1cccc(Br)c1,–,-5.94
COCCNC(=O)c1ccc(S(=O)(=O)c2ccc(Cl)cc2)c(NC(C)=O)c1,–,25.4
CCOC(=O)c1sc(NC(=O)CSc2ncccn2)c(C#N)c1C,–,-21.8
CCOc1cc(C)c(S(=O)(=O)NCc2ccccn2)cc1C,–,-29.9
CCCCn1nc(C(=O)Nc2cccc(C(=O)NC3CC3)c2)c2ccccc2c1=O,11.7 µM (active),–
CC1CCN(S(=O)(=O)c2ccc3c(c2)n(C)c(=O)n3C)CC1,–,39.9
COc1ccc(CNC(=O)C2CCN(C(=O)c3ccccc3)CC2)cc1,–,3.36
COC(=O)c1cn(CC(=O)NCc2cccs2)c2ccccc12,13.1 µM (active),–
NC(=O)c1ccsc1NC(=O)COC(=O)COc1ccc(C=O)cc1,–,-16.1
CC(=O)NCCC(=O)Nc1nc(-c2ccc3c(c2)OCCO3)cs1,–,105
CC(OC(=O)CN1C(=O)c2ccccc2C1=O)C(=O)c1ccccc1 (centres undefined),–,13.1
COc1cc(CCC(=O)N2CCN(c3ccccc3Cl)CC2)cc(OC)c1OC,–,-23.8
Cn1c(=O)oc2cc(S(=O)(=O)N3CCC(C(=O)Nc4ccc(OC(F)(F)F)cc4)CC3)ccc21,–,37.5
COc1ccc(-n2nc3c(c2NC(=O)Cc2cccc(C)c2)CS(=O)C3)cc1 (centres undefined),–,-26.6
CC1CCN(C(=O)c2cccc(S(=O)(=O)N3CCCc4ccccc43)c2)CC1,–,-9.51
Cc1ccc(C(=O)NCCc2nnc(SCC(=O)Nc3cccc(C(=O)O)c3)n2C)cc1,–,4.52
O=C(CCNS(=O)(=O)c1cccs1)N1CCN(c2ccc(F)cc2)CC1,–,-21.8
CS(=O)(=O)c1ccc(-c2nnn(CC(=O)Nc3ccc4c(c3)OCCO4)n2)cc1,–,19.7
O=C(CCc1nc2sc3c(c2c(=O)[nH]1)CCCC3)NCC(=O)Nc1ccccc1Br,–,13.4
Cc1ccc(Nc2nc(-c3ccc(O)cc3O)cs2)nc1,–,20.1
CCOc1ccc(S(=O)(=O)NCCCn2ccnc2)cc1NC(C)=O,13.1 µM (active),–
CC(=O)Nc1cccc(-c2cnc3ccccc3n2)c1,–,-1.47
N#Cc1cccc(OC(=O)c2ccc3c(=O)n4c(nc3c2)CCC4)c1,–,47.2
